In the library only some 4.3% were active in any assay of this set; here they are far more common.
MITF TRPM1 inh = inhibitors of MITF-dependent TRPM1 promoter reporter, primary screen, cell-based, SK-MEL-5, single point, luciferase; inhibition, % at 12.5 µM; SK-MEL-5 TRPM1 promoter luciferase, 24 h; 330,000 compounds, 0.83% hits;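 active = mean inhibition across replicates of 60% or more, whatever share of single replicates reaches that level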
HIF-2a block = HIF-2a reporter inhibitors, primary screen, luminescence, 786-0 RCC cells; 786-0 RCC cells HIF-2a reporter, luciferase luminescence, overnight; inhibition, % at 18.8 µM; 360,000 compounds, 0.72% hits; AID 624352, 2012;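 active = inhibition of the luminescence signal of 40% or more relative to plate controls, in a single-dose primary screen at 18.75 µM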
KKLEB cytotox = cytotoxicity in KKLEB CF airway cells, primary screen, cytotoxicity control for CF NF-kB inhibitor project, cell-based, uHTS, fluorescence assay plates; KKLEB CF airway cells viability, ATPlite luminescence, overnight; active compounds read low; cells stimulated with P. aeruginosa culture filtrate; AID 602141, 2011; activity change (cytotoxicity), % at 5 µM; 360,000 compounds, 0.36% hits;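 active = corrected activity change at or below -50% at 5 µM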
CHOP inh = inhibitors of CHOP promoter induction, primary screen, cell-based, unfolded protein response, luciferase reporter | CHO-K1 CHOP-promoter luciferase, tunicamycin-induced, 15-18 h | inhibition, % at 10 µM | 220,000 compounds, 3.8% hits | AID 2732, 2010;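 active = compounds that reduced the stress-induced luciferase reporter signal by more than about 70% of percent inhibition, limit read from the data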
CF NFkB block = inhibitors of PAF-induced NF-kB signaling, primary screen, cell-based, GFP fluorescence, uHTS | KKLEB NF-kB-GFP reporter, GFP fluorescence overnight | inhibition, % at 5 µM | 360,000 compounds, 0.86% hits;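 active = at least 50% inhibition at 5 µM, scaled per plate between neutral and stimulator controls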;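 note: PAF is a Pseudomonas aeruginosa culture filtrate used as stimulus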
Peg3 prom inh = Peg3 promoter-driven luciferase inhibitors, primary screen, cell-based, HeLa, luciferase luminescence | HeLa PEG-Prom luciferase reporter, overnight | inhibition, % at 20 µM | 360,000 compounds, 1.7% hits | AID 588405, 2011;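 active = inhibition of at least 50% at 20 µM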
Large screens that a line does not name were inactive.

CCCCCCCC(=O)NNC(=O)c1c(O)c2ccccc2n(CCC)c1=O	none
CC(C)(CO)NCc1ccccc1OCC(=O)Nc1ccccc1	none
COc1ccccc1C#CC1=CC(=O)C[C@H](c2ccc(F)cc2)C1	none (no result: MITF TRPM1 inh, CHOP inh)
Cc1ccc(NC(=O)CSc2nc3ccccc3c(=O)n2Cc2cccs2)cc1	KKLEB cytotox -52
Cc1cc(Cl)ccc1OCCCC(=O)N1CCCCC1	none
Oc1c(C(Nc2nc3ccccc3s2)c2ccco2)ccc2cccnc12 (configuration not stated)	none (no result: CHOP inh)
Oc1c(CN2CCCCC2)ccc2cccnc12	MITF TRPM1 inh 77 (no result: CHOP inh)
CNC(=S)NC12CC3CC(CC(C3)C1)C2	none
Cc1ccc(-c2cc(-c3ccccc3)c(C#N)c(N)n2)o1	CHOP inh 95
CCN=C1SC(C(=O)Nc2cccc(C)c2)CC(=O)N1CC (configuration not stated)	none
CCN=C1SC(C(=O)Nc2cccc(Cl)c2)CC(=O)N1CC (configuration not stated)	none
NC(=O)C1CCN(S(=O)(=O)c2ccc3c(c2)OCCO3)CC1	none
Cc1ccccc1NS(=O)(=O)c1cc(C(=O)NCCSC2CCCCC2)ccc1C	CHOP inh 71.9
Cc1ccc(CCNC(=O)C2CC(c3cc(C(F)(F)F)cc(C(F)(F)F)c3)=NO2)cc1 (configuration not stated)	CHOP inh 76
COc1ccc(OC)c(Nc2ncnc3ccccc23)c1	none
O=C(Nc1nc2cc3c(cc2s1)OCO3)c1ccco1	none
COc1ccc(OCC(O)CNC(C)c2ccccc2)cc1 (configuration not stated)	none (no result: CHOP inh)
COc1ccc(Cl)c2sc(N(CCN(C)C)C(=O)CCS(=O)(=O)c3ccc(C)cc3)nc12	none (no result: CHOP inh)
COc1ccc(OC)c(NC(=O)c2nnn(Cc3ccc(Br)cc3F)c2N)c1	CHOP inh 88
O=C(COC(=O)CCc1ccccc1)Nc1ccccc1OC(F)F	none
Cc1nn(-c2ccccc2)c2sc(C(=O)NNC(=O)COc3ccccc3)cc12	none
O=C1CC(Sc2nnnn2C2CCCCC2)C(=O)N1c1ccccc1 (configuration not stated)	Peg3 prom inh 84.9
CCc1nc2ccc(C(=O)N(CC)CCN(C)C)cn2c1N(C)C(=O)c1cccc(OC)c1	none (no result: MITF TRPM1 inh, CHOP inh)
Cc1ccc(NC(=O)Cc2csc(-c3ccccc3)n2)cc1F	none
CCOc1cccc(C2/C(=C(/O)c3ccc4c(c3)CC(C)O4)C(=O)C(=O)N2CCCn2ccnc2)c1 (configuration not stated)	none (no result: CHOP inh)
COc1ccc2c(c1)CC=C1C2CCC2(C)C(=O)C(=NO)CC12 (configuration not stated)	CF NFkB block 54 (no result: CHOP inh)
COc1ccc(OCC2CCNCC2)cc1	none (no result: CHOP inh)
CCOC(=O)c1c(NC(=O)CN2CCCCC2)sc2c1CCCC2O (configuration not stated)	CHOP inh 86
CN1CCN(c2oc(-c3ccccc3)nc2S(=O)(=O)c2ccc(Br)cc2)CC1	none (no result: CHOP inh)
COc1ccc([C@@H]2C[C@H]3[C@@H](CN2S(=O)(=O)c2ccccc2)C(=O)C[C@@H](c2cccc4ccccc24)N3S(=O)(=O)c2ccc(C)cc2)cc1	none (no result: MITF TRPM1 inh, CHOP inh)
COc1cc(NC(=O)Nc2ccccc2)c(OC)cc1NC(=O)CN1CCCCC1	CHOP inh 90
COc1cccc(C(=O)Nc2ccc(Cl)c(C(F)(F)F)c2)c1	CHOP inh 70.9
COc1ccc(N2CCN(C(=O)CN3CCN(c4nc(-c5ccc(F)cc5)cs4)CC3)CC2)cc1	CHOP inh 79.5
O=C(Nc1ccc(N2CCCC2)cc1)c1ccc(Br)o1	none
Cc1ccc(Nc2nc(N)c3ccccc3n2)cc1C	KKLEB cytotox -54.4 (no result: CHOP inh)
Cc1ccc(NC(=O)CSc2nnc(-c3ccc(S(=O)(=O)N4CCCC4)cc3)o2)cc1C	Peg3 prom inh 60
CC(NC(=O)c1ccc(N(C)C)cc1)C1CC2CCC1C2 (configuration not stated)	CHOP inh 79
O=C(O)c1cccc(S(=O)(=O)N2CCC(n3nnc4cc(C(F)(F)F)ccc43)CC2)c1	none (no result: CHOP inh)
NC(=O)CC(NC(=O)c1ccccc1)c1ccc(NCCN2CCCCC2)c([N+](=O)[O-])c1 (configuration not stated)	none (no result: CHOP inh)
COc1ccc(/C=N/NC(=O)c2[nH]c3ccc(Br)cc3c2-c2ccccc2)c(C(=O)O)c1OC	none
CCOC(=O)c1cnc2c(c(C)nn2-c2ccc(C)cc2)c1Cl	Peg3 prom inh 101 (no result: CHOP inh)
O=C(/C=C/c1ccc([N+](=O)[O-])s1)N1CCN(c2ccccc2)CC1	none (no result: CHOP inh)
CC(C)=CCC[C@H](C)C[C@@H]1Cc2[nH]c(=S)[nH]c(=O)c2[C@@H](c2ccc(F)cc2)O1	none (no result: MITF TRPM1 inh, KKLEB cytotox, CHOP inh, CF NFkB block, Peg3 prom inh)
Cc1ccc(-c2[nH]ncc2/C=C(\C#N)C(=O)NC2CCCCC2)cc1	CHOP inh 72
c1ccc2nc(-c3nc4ccccc4o3)ccc2c1	CHOP inh 71
O=C1/C(=C/c2ccc(O)cc2)SC(=S)N1Cc1cccnc1	none
CCOC(=O)c1ccc(S(=O)(=O)N2CCN(C(=O)C3CSC4(C)CCC(=O)N34)CC2)cc1 (configuration not stated)	none (no result: CHOP inh)
COc1cc2ccccc2cc1C(=O)Nc1ccc(N2CCN(C(=O)C(C)C)CC2)cc1	Peg3 prom inh 77 (no result: CHOP inh)
Cc1nc2c(Br)cc(Br)cc2cc1O	CHOP inh 81
CCOc1ccc(C(=O)Oc2ccc(NC(C)=O)cc2)cc1	CHOP inh 83.2 (no result: MITF TRPM1 inh, HIF-2a block, KKLEB cytotox, CF NFkB block, Peg3 prom inh)
O=C(Cn1sc2ccccc2c1=O)NC12CC3CC(CC(C3)C1)C2	CHOP inh 90
CC(C)CN1CCN(C(=O)COC(=O)c2ccc(S(C)(=O)=O)c([N+](=O)[O-])c2)CC1	HIF-2a block 93.5, CF NFkB block 79.4, Peg3 prom inh 97.1 (no result: MITF TRPM1 inh, CHOP inh)
CS(=O)(=O)N1CCN(c2ccc(NC(=O)c3cc4ccccc4o3)cc2)CC1	none (no result: CHOP inh)
O=C(NC(=S)Nn1cnc2c(cnn2-c2ccccc2)c1=O)c1ccc(Oc2ccccc2)cc1	CHOP inh 73.4
O=C1N/C(=N\N=C\c2cccs2)SC1Cc1cccc(Cl)c1 (configuration not stated)	CHOP inh 88
C/C(CCc1oc2ccc(Cl)cc2c1-c1ccc(C)o1)=N\O	CHOP inh 75
COc1ccc(S(=O)(=O)N2CCOCC2)cc1NC(=O)COc1ccc(C(C)=O)cc1OC	none (no result: CHOP inh)
CC(=O)Nc1ccc(S(=O)(=O)NCC(=O)OCC(=O)NCCc2ccccc2)cc1	none (no result: MITF TRPM1 inh, CHOP inh)
